Shown are actives, neighbours in structure and some others; about 3.7% of the full set was active somewhere.
V-ATPase pHluor = yeast V-ATPase proton transport regulation by pHLuorin | 350,000 compounds, 0.37% hits | response, % at 10 µM | S. cerevisiae, pHLuorin cytosolic pH fluorescence; in the data active = response mostly above about 7.3%, no sharp cut-off; inactive = mostly below about 5.4%; note: actives read high
tim23-1 inh = growth inhibitors of tim23-1 mutant yeast; S. cerevisiae tim23-1 growth, BacTiter-Glo luminescence, 24 h; inhibition, % at 20 µM; 330,000 compounds, 1.3% hits; AID 463212;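 active = growth inhibition of the mutant yeast at or above 50%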;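 note: temperature-sensitive mutant grown at 25 °C; plate controls were DMSO-treated mutant yeast for no effect and medium wells lacking yeast for full effect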
tim10-1 inh = growth inhibitors of tim10-1 mutant yeast | 330,000 compounds, 2.2% hits | inhibition, % at 20 µM | AID 463190 | S. cerevisiae tim10-1 ts strain growth, BacTiter-Glo, 24 h;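 active = inhibition of at least 40%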;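 note: mutant grown at 25 °C; 0% = DMSO wells with yeast and 100% = wells holding no yeast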
TIM10 inh = inhibits growth of TIM10 yeast strain. inhibition, % at 10 µM. S. cerevisiae TIM10 strain growth, BacTiter-Glo luminescence, 24 h. 330,000 compounds, 1.4% hits;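 active = inhibition of 40% or more at the single tested concentration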;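 note: wild-type TIM10 isogenic control strain grown at permissive 25 °C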
PfHsp90 set2 = inhibits growth of yeast expressing Plasmodium falciparum Hsp90. S. cerevisiae expressing PfHsp90, BacTiter-Glo ATP, 48 h; yeast lacking PDR1 and PDR3 efflux regulators. inhibition, % at 9.4 µM. 310,000 compounds, 0.32% hits;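 active = every replicate shows inhibition above about 80%, whatever the replicate mean, limit read from the data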;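 note: 0% = DMSO neutral controls and 100% = 20 µM radicicol positive controls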
tim10-1 conf = confirmation of tim10-1 mutant yeast growth inhibitors | inhibition, % at 20 µM | S. cerevisiae tim10-1 ts strain growth, BacTiter-Glo, 24 h | 7,400 compounds, 56% hits | AID 463213 | shares compounds with tim10-1 inh;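 active = inhibition of yeast growth at or above a set limit in either of two repeat tests at 20 µM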;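 note: tim10-1 mutant grown at permissive 25 °C to find synthetic lethal compounds; 0% = DMSO yeast wells and 100% = medium wells without yeast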
tim10 confirm = TIM10 yeast growth inhibition, confirmed; S. cerevisiae tim10 strain growth, BacTiter-Glo luminescence, 24 h; inhibition, % at 10 µM; shares compounds with TIM10 inh; 4,600 compounds, 63% hits;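 active = inhibition of yeast growth at or above a set limit in either of two replicates at 10 µM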;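 note: this counterscreen used the strain with wild-type TIM10; 0% = yeast with DMSO and 100% = medium wells lacking yeast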
The depositor's hits bear a star; / = not tested or not shown.

SMILES | V-ATPase pHluor | tim23-1 inh | tim10-1 inh | TIM10 inh | PfHsp90 set2 | tim10-1 conf | tim10 confirm
COCCNc1cc(C)nc2cc(-c3ccc(C)cc3)nn12 | 1 | 28 | 25 | 12 | 32 | / | /
CCCCCCCCCOC(=O)C(CC(=O)O)N1CCOCC1 (configuration not stated) | -1 | 44 | 42* | 50* | 1 | 37* | 44*
CN(c1ccccc1C(=O)O)S(C)(=O)=O | 2 | 7 | 13 | 2 | / | / | /
Cc1ccc(C(=O)Nc2cccc(NC(=O)c3ccc(C)o3)n2)o1 | -4 | -5 | -9 | -11 | -11 | / | /
CC(C)(C)c1ccc(CSc2nnc(-c3ccccn3)n2Cc2ccco2)cc1 | 2 | 41 | 42* | 45* | -10 | 48* | 38*
CCOC(=O)c1c(CSc2ccc(C)cc2)n(C)c2cc(Br)c(O)c(CN(C)C)c12 | 2 | 36 | 41* | 37 | -13 | 44* | /
COc1ccc(-c2nncnn2)cc1 | / | 42 | 84* | 89* | / | 79* | 21
COc1ccc(C(CNC(=O)c2nn(-c3ccccc3)c(=O)c3ccccc23)N2CCOCC2)cc1 (configuration not stated) | 3 | 35 | 21 | 12 | -8 | / | /
CC(C)CCNC(=O)COC(=O)/C=C/c1ccc2ccccc2n1 | -1 | 48 | 49* | 45* | -18 | 42* | 41*
FC(F)(F)c1cccc(NC(=S)Nc2ccc(Cl)cc2Cl)c1 | -1 | 46 | 70* | 62* | 7 | 47* | 51*
O=C(Nc1ncnc2sc3c(c12)CCCCC3)c1ccccc1 | 2 | 42 | 30 | 29 | / | / | /
O=C(Cn1c(=O)cnc2ccccc21)NNC(=O)c1ccccc1Cl | -2 | 0 | -3 | 5 | -33 | / | /
O=C(/C=C/c1cccc([N+](=O)[O-])c1)c1ccc2c(c1)OCCO2 | 0 | 35 | 41* | 47* | 9 | 50* | 47*
CC1CCCN(C(=S)SCC(=O)O)C1 (configuration not stated) | -2 | 8 | 7 | -1 | -3 | / | /
CN=Cc1nc(-c2ccccc2)oc1O | 0 | 17 | 20 | 6 | -10 | / | /
CC1(c2ccc(OC(F)F)cc2)NC(=O)N(CC(=O)c2ccc3c(c2)OCO3)C1=O (configuration not stated) | -4 | 27 | 17 | 26 | 3 | / | /
CCOc1cc2c3c(c1)C1(Nc4ccccc4S1)C(=O)N3C(C)(C)CC2C (configuration not stated) | 1 | 46 | 49* | 47* | 5 | 48* | 32*
FC(F)(F)c1cccc(NC(=S)NCC2COc3ccccc3O2)c1 (configuration not stated) | 7 | 49 | 66* | 48* | 5 | 56* | 57*
Cc1ccc(C(=O)Nc2ccccc2C(=O)NCc2ccccc2)cc1 | -2 | 44 | 47* | 48* | -43 | 41* | 4
O=C(Nc1ccc(C(=O)N2CCN(c3ccc(Cl)cc3)CC2)cc1)C1=CSCCO1 | 2 | 31 | 47* | 47* | 3 | 48* | 45*
CC(CCc1ccccc1)NC(=O)Cc1cccs1 (configuration not stated) | -4 | 14 | -1 | 1 | -6 | / | /
O=C(Nc1nnc(-c2ccco2)o1)c1ccc([N+](=O)[O-])s1 | -2 | 16 | 18 | 12 | -19 | / | /
Cc1nc([N+](=O)[O-])c(Br)n1CC(=O)c1ccc2ccccc2c1 | 3 | 35 | 59* | 54* | / | 67* | 55*
Cc1nn(Cc2ccc(C(=O)NN)cc2)c(C)c1Cl | 1 | 36 | 19 | 1 | -1 | / | /
N#C/C(=C/C1=C(N2CCOCC2)C(=C/c2ccc(Cl)cc2Cl)/CC1)C(=O)Nc1ccccc1F | 2 | / | / | / | -2 | / | /
Cc1ccc2c(c1)c1n[nH]c(=S)nc1n2CCc1ccccc1 | 3 | 28 | 46* | 41* | -1 | 0 | 38*
Oc1ccccc1-c1nc(NCCN2CCOCC2)c2ccccc2n1 | 4 | 44 | 52* | 50* | 2 | 40* | 32*
O=C1NN=C(c2ccccc2)CC1c1ccc(Cl)cc1Cl (configuration not stated) | 1 | 49 | 50* | 42* | -11 | 38* | 57*
CCOCC(=O)Nc1cc(C(=O)Nc2ccc(F)cc2)ccc1Cl | / | -1 | -10 | 3 | / | / | /
